What all share (assay): NCI-60 one-dose screen, 48 h (100 = growth as untreated, 0 = no growth, -100 = all killed)
In one experiment the test system is T-47D breast. As to conditions: 10 µM.
The next experiment deals with BT-549 breast. The settings on record: 10 µM.
A further experiment has as its system MDA-MB-435 melanoma. The settings on record: 10 µM.
The next experiment relates to SW-620 colon. As to conditions: 10 µM.
Another experiment concerns MCF7 breast. The settings on record: 10 µM unless noted.
The test system of a further experiment is HCT-116 colon. As to conditions: 10 µM.
A further experiment relates to HCC-2998 colon. The settings on record: 10 µM.
A further experiment deals with KM12 colon. The settings on record: 10 µM.

Growth data for 18 compounds are collected here from PubChem BioAssay (NCI).

About 83,000 compounds went through this panel and 20% of them were active in at least one assay; those are over-represented in the sample as a whole.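 Each cell line was grown in a 96-well plate and treated with one concentration of compound for 48 hours. Values below 10 were considered active.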 Unmarked numbers belong to inactive results. Calls of active or inactive are those of the source.

For the compound `O=C(CS)Nc1ccc2ccccc2c1`, the growth is 90.9% in the experiment with T-47D breast; 118% in the experiment on BT-549 breast; 116% with MDA-MB-435 melanoma; 95.2% in the experiment with SW-620 colon; 85.3% in the experiment with MCF7 breast; 94.6% in the experiment with HCT-116 colon. In addition, the values for the growth in the experiment with HCC-2998 colon and in the experiment with KM12 colon were 80.5% and 102%, respectively.

As for `C/C(=N\O)C1(O)CCCCC1`, the growth with T-47D breast was 72.7%; in the experiment on BT-549 breast, 102%; with MDA-MB-435 melanoma it was 108%; with SW-620 colon it was 101%; in the experiment with MCF7 breast it was 50.7%; with HCT-116 colon, 101%. Moreover, the growth was 109% in the experiment on HCC-2998 colon and 94.6% with KM12 colon.

With `COc1cc(C2NC(=O)C(C#N)=C(Nc3cccc(C)c3)S2)ccc1O` (centres undefined), the growth in the experiment with T-47D breast was 93.5%; in the experiment on BT-549 breast, 101%; in the experiment with MDA-MB-435 melanoma, 104%; with SW-620 colon it was 104%; in the experiment on MCF7 breast, 92.9%; in the experiment with HCT-116 colon it was 103%. Moreover, the growth with HCC-2998 colon was 106%; with KM12 colon it was 104%.

As to `CCS(=O)(=O)c1cc(=O)[nH]c(=O)[nH]1`, the growth is 114% with T-47D breast; 115% in the experiment on BT-549 breast; 86.7% with MDA-MB-435 melanoma; 112% with SW-620 colon; 106% with MCF7 breast; 104% in the experiment with HCT-116 colon. The growth in the experiment on HCC-2998 colon is 116%; in the experiment on KM12 colon, 107%.

Regarding `CN(C)c1ccc(C(c2ccc(O)cc2)c2ccc(N(C)C)cc2)cc1`, the growth with T-47D breast is 59.8%; in the experiment on BT-549 breast, 103%; in the experiment on MDA-MB-435 melanoma it was 41.8%; with SW-620 colon it was 96.5%; with MCF7 breast, 78.6%; with HCT-116 colon, 93.9%. In addition, the growth in the experiment with HCC-2998 colon was 117%; in the experiment with KM12 colon, 89.5%.

Take `CCOC(=O)C(=O)C=P(c1ccccc1)(c1ccccc1)c1ccccc1`: the growth in the experiment with T-47D breast was 97.7%; with BT-549 breast, 102%; with MDA-MB-435 melanoma it was 113%; with SW-620 colon it was 114%; in the experiment on MCF7 breast it was 97.5%; in the experiment on HCT-116 colon, 100%. In addition, the growth in the experiment with HCC-2998 colon was 107%; with KM12 colon, 99.6%.

Consider `O=C(O)c1ccccc1NCc1ccco1`, for which the growth in the experiment with T-47D breast is 103%; in the experiment with BT-549 breast, 101%; in the experiment with MDA-MB-435 melanoma, 119%; with SW-620 colon, 102%; in the experiment on MCF7 breast, 97.4%; in the experiment on HCT-116 colon it was 105%. Also, the growth in the experiment with HCC-2998 colon is 80.9%; in the experiment with KM12 colon it was 117%.

For the compound `OC1CCCc2ccccc21` (centres undefined), the growth is 101% in the experiment on T-47D breast; 98.1% with BT-549 breast; 104% with MDA-MB-435 melanoma; 107% in the experiment on SW-620 colon; 94.1% in the experiment on MCF7 breast; 111% in the experiment with HCT-116 colon. In addition, the growth was 119% in the experiment on HCC-2998 colon and 109% in the experiment with KM12 colon.

In the case of `N#Cc1ccc(NC(=O)Nc2cccc(C#N)c2)cc1`, the growth was 66.9% in the experiment on T-47D breast; 108% with BT-549 breast; 78.8% in the experiment with MDA-MB-435 melanoma; 95.8% in the experiment on SW-620 colon; 82.8% in the experiment on MCF7 breast; 82.5% in the experiment on HCT-116 colon. Also, the growth in the experiment with HCC-2998 colon is 95.1%; in the experiment with KM12 colon it was 102%.

`Nc1ccc(N)c([N+](=O)[O-])c1`: the growth in the experiment on T-47D breast was 91.3%; with BT-549 breast, 96.9%; with MDA-MB-435 melanoma it was 109%; in the experiment on SW-620 colon, 97.7%; in the experiment with MCF7 breast, 101%; in the experiment with HCT-116 colon, 99.6%. Also, the growth in the experiment on HCC-2998 colon was 106%; in the experiment with KM12 colon, 104%.

Take `Cc1nc2ccccc2c2nnc(SCC(=O)N(Cc3ccccc3)c3ccccc3)n12`: the growth with T-47D breast was 76.4%; in the experiment with BT-549 breast, 87.2%; with MDA-MB-435 melanoma, 96%; in the experiment with SW-620 colon, 93.5%; in the experiment on MCF7 breast, 102%; in the experiment with HCT-116 colon, 43.1%. Besides, the figures for the growth in the experiment on HCC-2998 colon and in the experiment with KM12 colon were 110% and 129%, respectively.

For `CC(C)CCOC(=O)c1ccccc1`, the growth in the experiment on T-47D breast is 99.5%; in the experiment with BT-549 breast, 102%; with MDA-MB-435 melanoma, 106%; in the experiment on SW-620 colon, 108%; in the experiment on MCF7 breast, 99.7%; with HCT-116 colon, 103%. Further, the growth is 110% in the experiment on HCC-2998 colon and 106% with KM12 colon.

Turning to `O=S(=O)(O)c1cc(O)c2c(N=Cc3ccccc3O)c(S(=O)(=O)O)ccc2c1`, the growth with T-47D breast is 106%; in the experiment with BT-549 breast, 101%; in the experiment with MDA-MB-435 melanoma it was 109%; in the experiment with SW-620 colon, 103%; in the experiment with MCF7 breast it was 104%; with HCT-116 colon it was 98.4%. Moreover, the growth with HCC-2998 colon was 102%; with KM12 colon, 103%.

Consider `CCCC1(c2ccccc2)NC(=O)NC1=O` (centres undefined), for which the growth in the experiment with T-47D breast was 106%; in the experiment with BT-549 breast, 106%; in the experiment on MDA-MB-435 melanoma it was 113%; in the experiment on SW-620 colon, 111%; with MCF7 breast, 98.6%; with HCT-116 colon it was 99.3%. Moreover, the growth with HCC-2998 colon is 100%; with KM12 colon, 110%.

Take `O=C(/C(=N/O)c1ccccc1)c1ccccc1`: the growth is 90.2% in the experiment with T-47D breast; 98% with BT-549 breast; 108% in the experiment with MDA-MB-435 melanoma; 107% in the experiment with SW-620 colon; 87.9% with MCF7 breast; 98% with HCT-116 colon. Also, the growth in the experiment with HCC-2998 colon and in the experiment with KM12 colon was 107% in each case.

As for `O=C1C[C@H](c2ccccc2)[C@H](c2ccccc2)C1`, the growth in the experiment on T-47D breast was 99.1%; in the experiment with BT-549 breast it was 93.7%; with MDA-MB-435 melanoma it was 108%; in the experiment with SW-620 colon it was 109%; in the experiment on MCF7 breast it was 99.1%; in the experiment on HCT-116 colon, 99.1%. For the same compound, the results for the growth with HCC-2998 colon and in the experiment on KM12 colon were 104% and 115%, respectively.

In the case of `CCOc1ccc(/C=C/C(=O)c2ccccc2)cc1`, the growth is 88.8% in the experiment on T-47D breast; 102% in the experiment on BT-549 breast; 89.2% in the experiment on MDA-MB-435 melanoma; 96.4% with SW-620 colon; 70.5% in the experiment with MCF7 breast; 83.7% in the experiment with HCT-116 colon. Moreover, the growth is 92.5% in the experiment with HCC-2998 colon and 80.2% in the experiment on KM12 colon.

On to `Cc1cc(C(O)(c2ccc(Nc3ccccc3)cc2)c2ccc(Nc3ccc(S(=O)(=O)O)cc3)cc2)ccc1N` (centres undefined), for which the growth with T-47D breast is -5.86% (active); in the experiment with BT-549 breast, 22.6%; in the experiment with MDA-MB-435 melanoma, -67.4% (active); in the experiment on SW-620 colon it was -32.6% (active); in the experiment with MCF7 breast it was -3.23% (active); with HCT-116 colon it was 6.56% (active). Further, the results for the growth in the experiment on HCC-2998 colon and in the experiment with KM12 colon were -20.5% (active) and 4.39% (active), respectively.
